Test results reported in PubChem BioAssay (EPA / NIEHS).
Values joined by “and” are separate entries in the source; they are usually repeats but may differ in a detail not shown here. Equal values may be shown once. Results filed as inconclusive are left out. Where a structure was tested more than once in an assay, its records may differ in their call. Active and inactive are the calls of the source. How the source made its calls: active means hit-call score of the fitted dose curve at least 0.9, where 1 is the maximum; inconclusive means response in the unintended direction; inactive means score below 0.9.

What was measured:
[1] = molecular target: human Ephrin type-A Receptor 1 (EphA1), EPHA1 (gene 2041) (UniProt P21709); test: NVS_ENZ_hEphA1: NovaScreen (NVS) Enzymatic Assay for human Ephrin type-A Receptor 1 (EphA1) (AID 2283158);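 further: activity is signal loss versus DMSO meaning EphA1 kinase inhibition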
Chain of human Ephrin type-A Receptor 1 (EphA1), EPHA1 (gene 2041) (P21709 whole entry, looked up): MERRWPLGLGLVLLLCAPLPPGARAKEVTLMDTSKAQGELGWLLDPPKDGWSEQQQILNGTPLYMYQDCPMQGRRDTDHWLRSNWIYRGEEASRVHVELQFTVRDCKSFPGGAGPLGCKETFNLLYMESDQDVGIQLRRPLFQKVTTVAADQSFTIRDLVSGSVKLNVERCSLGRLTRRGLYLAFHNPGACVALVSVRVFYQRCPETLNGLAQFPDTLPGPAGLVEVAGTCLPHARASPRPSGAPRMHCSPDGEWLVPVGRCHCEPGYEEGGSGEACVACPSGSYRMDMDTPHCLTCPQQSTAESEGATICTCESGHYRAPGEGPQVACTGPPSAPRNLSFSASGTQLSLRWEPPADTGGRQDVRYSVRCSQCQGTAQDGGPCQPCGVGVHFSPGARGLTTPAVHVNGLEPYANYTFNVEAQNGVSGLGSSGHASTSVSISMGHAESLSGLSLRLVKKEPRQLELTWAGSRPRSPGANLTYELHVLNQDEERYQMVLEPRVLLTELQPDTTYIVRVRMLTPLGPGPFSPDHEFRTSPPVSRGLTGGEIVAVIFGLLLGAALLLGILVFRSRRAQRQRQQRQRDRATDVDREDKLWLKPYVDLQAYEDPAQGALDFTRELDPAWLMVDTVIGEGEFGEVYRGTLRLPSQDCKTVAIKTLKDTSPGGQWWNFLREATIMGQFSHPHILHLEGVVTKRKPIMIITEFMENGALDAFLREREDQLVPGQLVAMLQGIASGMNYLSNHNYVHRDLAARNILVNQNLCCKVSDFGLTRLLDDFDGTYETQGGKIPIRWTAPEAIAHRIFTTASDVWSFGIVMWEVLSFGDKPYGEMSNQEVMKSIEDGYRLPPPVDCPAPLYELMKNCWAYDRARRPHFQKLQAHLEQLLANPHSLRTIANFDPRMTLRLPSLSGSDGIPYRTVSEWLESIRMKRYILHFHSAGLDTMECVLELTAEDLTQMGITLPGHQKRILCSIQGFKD
In short: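 Fluorescent substrate conversion, resolved by mobility-shift separation, measured 1 hour post-dosing using recombinant enzyme; signal loss relative to DMSO baseline. Single-concentration duplicates at 25 uM preceded singleton concentration series topping at 50 uM.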

[2] = molecular target: human Dual Specificity Protein Phosphatase 3 (DUSP3), DUSP3 (gene 1845) (UniProt P51452); test: NVS_ENZ_hDUSP3: NovaScreen (NVS) Enzymatic Assay for human Dual Specificity Protein Phosphatase 3 (DUSP3) (AID 2283152);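 further: phosphatase activity of recombinant human DUSP3 on a fluorogenic substrate without cells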
In short: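 Cell-free fluorescence-intensity enzyme activity assay with recombinant protein and substrate; loss of signal fitted relative to DMSO baseline. Primary screen in duplicate at 25 uM, actives then run in concentration series; measured 0 h after dosing.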

[3] = molecular target: human Ephrin type-B Receptor 1 (EphB1), EPHB1 (gene 2047) (UniProt P54762); test: NVS_ENZ_hEphB1: NovaScreen (NVS) Enzymatic Assay for human Ephrin type-B Receptor 1 (EphB1) (AID 2283154)
Chain of human Ephrin type-B Receptor 1 (EphB1), EPHB1 (gene 2047) (P54762 whole entry, looked up): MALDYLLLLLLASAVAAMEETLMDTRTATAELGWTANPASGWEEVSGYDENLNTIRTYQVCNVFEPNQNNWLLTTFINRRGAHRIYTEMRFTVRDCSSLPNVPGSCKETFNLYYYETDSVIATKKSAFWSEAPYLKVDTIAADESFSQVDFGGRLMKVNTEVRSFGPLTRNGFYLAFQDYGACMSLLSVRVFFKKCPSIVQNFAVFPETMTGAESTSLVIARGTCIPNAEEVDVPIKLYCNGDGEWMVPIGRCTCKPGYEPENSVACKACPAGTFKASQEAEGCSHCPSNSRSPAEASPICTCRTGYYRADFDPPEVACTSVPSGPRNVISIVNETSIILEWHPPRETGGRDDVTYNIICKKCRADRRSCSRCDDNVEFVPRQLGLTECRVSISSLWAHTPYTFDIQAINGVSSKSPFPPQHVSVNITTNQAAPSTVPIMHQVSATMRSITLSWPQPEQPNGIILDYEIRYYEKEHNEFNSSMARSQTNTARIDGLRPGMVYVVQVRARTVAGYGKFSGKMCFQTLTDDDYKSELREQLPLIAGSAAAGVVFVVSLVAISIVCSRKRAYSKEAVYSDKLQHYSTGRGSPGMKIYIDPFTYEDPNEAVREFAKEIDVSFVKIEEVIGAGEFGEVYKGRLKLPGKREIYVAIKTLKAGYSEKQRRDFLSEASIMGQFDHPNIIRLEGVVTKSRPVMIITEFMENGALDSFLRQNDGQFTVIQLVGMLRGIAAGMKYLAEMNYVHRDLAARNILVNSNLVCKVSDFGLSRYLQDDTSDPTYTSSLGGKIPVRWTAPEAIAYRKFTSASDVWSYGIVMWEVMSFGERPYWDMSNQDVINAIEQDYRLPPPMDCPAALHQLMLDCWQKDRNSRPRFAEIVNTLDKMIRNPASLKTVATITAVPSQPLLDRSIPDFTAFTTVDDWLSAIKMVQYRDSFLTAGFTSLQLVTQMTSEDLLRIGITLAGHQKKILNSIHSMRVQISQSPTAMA
In short: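 Recombinant EphB1 activity read by fluorescence after mobility-shift separation of product from substrate, 1 h post-dosing. Compounds screened in duplicate at 25 uM; inhibition scored as signal loss relative to DMSO.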

[4] = molecular target: human Esterase Plasma (ES), BCHE (gene 590) (UniProt P06276); test: NVS_ENZ_hES: NovaScreen (NVS) Enzymatic Assay for human Esterase Plasma (ES) (AID 2283157)
In short: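 Screening ran at 25 uM in duplicate, followed by singleton concentration series reaching 50 uM for actives. Human plasma protein, colorimetric detection, 0.25 h exposure, DMSO negative control.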

[5] = molecular target: human Colony Stimulating Factor 1 Receptor (CSF1R), CSF1R (gene 1436) (UniProt P07333); test: NVS_ENZ_hCSF1R: NovaScreen (NVS) Enzymatic Assay for human Colony Stimulating Factor 1 Receptor (CSF1R) (AID 2283150)
In short: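 Compounds screened in duplicate at 25 uM, then concentration-response (top 50 uM) for those passing threshold such as 30% inhibition; recombinant CSF1R activity measured 1 h post-dosing via fluorescent substrate/product mobility-shift separation, loss of signal versus DMSO.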

[6] = molecular target: human Caspase 8 (CASP8), CASP8 (gene 841) (UniProt Q14790); test: NVS_ENZ_hCASP8: NovaScreen (NVS) Enzymatic Assay for human Caspase 8 (CASP8) (AID 2283146)
In short: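 The primary screen tested compounds in duplicate at a single 25 uM concentration, with actives followed up in concentration series. Activity of recombinant (E. coli) protease was measured by fluorescence 1 h post-dose, as signal loss against DMSO.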

[7] = molecular target: human Elastase, ELANE (gene 1991) (UniProt P08246); test: NVS_ENZ_hElastase: NovaScreen (NVS) Enzymatic Assay for human Elastase (AID 2283153)
Chain of human Elastase, ELANE (gene 1991) (P08246 whole entry, looked up): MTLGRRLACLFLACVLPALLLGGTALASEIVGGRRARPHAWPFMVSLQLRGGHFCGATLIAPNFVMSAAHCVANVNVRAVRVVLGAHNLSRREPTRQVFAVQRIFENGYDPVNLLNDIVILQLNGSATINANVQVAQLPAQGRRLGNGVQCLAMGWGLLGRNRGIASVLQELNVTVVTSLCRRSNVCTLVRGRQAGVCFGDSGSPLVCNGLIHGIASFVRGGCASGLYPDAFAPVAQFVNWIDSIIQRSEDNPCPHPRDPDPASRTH
In short: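 Concentration-response to 50 uM max, run singly for chemicals passing a threshold (e.g., 30% inhibition) in a duplicate 25 uM single-point screen. Neutrophil-derived human elastase, absorbance read-out of enzyme activity at 1.5 h; DMSO baseline.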

[8] = molecular target: Mitogen-activated protein kinase 3 (Homo sapiens) (UniProt P27361); test: NVS_ENZ_hMAPK3: NovaScreen (NVS) Enzymatic Assay for human Mitogen-Activated Protein Kinase 3 (MAPK 3) (AID 2283177)
In short: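 Chemicals were first tested in duplicate at 25 uM, with hits re-run as concentration series (max 50 uM). Recombinant enzyme activity, measured 1 h post-dose in a cell-free format, was read by fluorescence/mobility shift relative to DMSO.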

[9] = molecular target: human MAP Kinase-Activated Protein Kinase 2 (MAPKAPK2), MAPKAPK2 (gene 9261) (UniProt P49137); test: NVS_ENZ_hMAPKAPK2: NovaScreen (NVS) Enzymatic Assay for human MAP Kinase-Activated Protein Kinase 2 (MAPKAPK2) (AID 2283178)
Chain of human MAP Kinase-Activated Protein Kinase 2 (MAPKAPK2), MAPKAPK2 (gene 9261) (P49137 whole entry, looked up): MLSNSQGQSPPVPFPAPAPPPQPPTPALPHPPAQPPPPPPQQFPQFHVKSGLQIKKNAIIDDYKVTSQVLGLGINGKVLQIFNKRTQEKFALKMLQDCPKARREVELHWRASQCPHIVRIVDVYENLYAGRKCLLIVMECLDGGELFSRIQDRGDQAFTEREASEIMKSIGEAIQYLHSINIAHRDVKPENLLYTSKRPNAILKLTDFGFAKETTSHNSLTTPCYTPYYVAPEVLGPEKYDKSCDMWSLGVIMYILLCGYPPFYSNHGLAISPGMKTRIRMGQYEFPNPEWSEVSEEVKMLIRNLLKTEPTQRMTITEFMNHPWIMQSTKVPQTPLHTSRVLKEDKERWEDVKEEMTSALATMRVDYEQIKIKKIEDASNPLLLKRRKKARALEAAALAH
In short: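 Chemicals screened in duplicate at 25 uM, then to 50 uM top concentration in concentration-response, against recombinant human MAPKAPK2; substrate conversion read 1 hr post-dosing by fluorescence after electrophoretic mobility-shift separation, loss-of-signal relative to DMSO.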

[10] = molecular target: Histone deacetylase 3 (Homo sapiens) (UniProt O15379); test: NVS_ENZ_hHDAC3: NovaScreen (NVS) Enzymatic Assay for human Histone Deacetylase 3 (HDAC3) (AID 2283163)
Chain of Histone deacetylase 3 (Homo sapiens) (O15379 whole entry, looked up): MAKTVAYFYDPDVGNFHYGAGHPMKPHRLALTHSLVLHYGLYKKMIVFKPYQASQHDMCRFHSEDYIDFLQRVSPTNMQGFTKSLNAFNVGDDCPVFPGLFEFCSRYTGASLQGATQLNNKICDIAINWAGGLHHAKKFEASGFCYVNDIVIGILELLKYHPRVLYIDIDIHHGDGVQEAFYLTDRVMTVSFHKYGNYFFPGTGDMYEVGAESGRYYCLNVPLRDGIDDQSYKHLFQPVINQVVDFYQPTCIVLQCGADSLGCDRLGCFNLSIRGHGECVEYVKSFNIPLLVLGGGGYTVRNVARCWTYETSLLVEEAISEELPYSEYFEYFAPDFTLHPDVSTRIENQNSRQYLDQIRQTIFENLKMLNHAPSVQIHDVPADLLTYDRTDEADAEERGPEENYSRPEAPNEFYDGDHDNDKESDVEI
In short: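 Cell-free enzyme format: loss of fluorescent product after mobility-shift separation, 1 h incubation, recombinant human HDAC3. Single 25 uM duplicate screen first, then concentration series to a 50 uM top for hits; DMSO as baseline.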

[11] = molecular target: Collagenase 3 (Homo sapiens) (UniProt P45452); test: NVS_ENZ_hMMP13: NovaScreen (NVS) Enzymatic Assay for human Matrix Metalloproteinase-13 (MMP13) (AID 2283182)
In short: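 Recombinant MMP13 cleaving fluorescent substrate, cell-free, measured 1 h after dosing. Primary duplicate screen at 25 uM; actives tested in concentration-response up to 50 uM; loss of signal relative to DMSO.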

[12] = molecular target: human Casein Kinase 2- alpha 2 beta 2 (CK2a2b2), CSNK2A1 (gene 1457) (UniProt P68400); test: NVS_ENZ_hCK2a2b2: NovaScreen (NVS) Enzymatic Assay for human Casein Kinase 2- alpha 2 beta 2 (CK2a2b2) (AID 2283147)
Chain of human Casein Kinase 2- alpha 2 beta 2 (CK2a2b2), CSNK2A1 (gene 1457) (P68400 whole entry, looked up): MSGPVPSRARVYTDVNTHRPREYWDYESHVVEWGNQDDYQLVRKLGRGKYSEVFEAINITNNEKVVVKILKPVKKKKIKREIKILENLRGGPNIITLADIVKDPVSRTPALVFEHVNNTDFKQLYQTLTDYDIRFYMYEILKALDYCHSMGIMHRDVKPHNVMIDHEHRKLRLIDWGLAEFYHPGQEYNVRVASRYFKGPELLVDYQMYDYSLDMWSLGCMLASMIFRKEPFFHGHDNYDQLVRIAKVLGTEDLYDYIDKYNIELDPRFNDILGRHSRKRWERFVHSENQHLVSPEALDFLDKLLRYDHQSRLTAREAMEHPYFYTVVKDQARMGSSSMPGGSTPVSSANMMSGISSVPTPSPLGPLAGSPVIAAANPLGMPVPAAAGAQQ
In short: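 Compounds were first screened in duplicate at 25 uM, and those passing the threshold were re-tested in concentration series up to a 50 uM maximum. Kinase activity of recombinant human CK2 α2β2 was measured 1 h after dosing by fluorescent substrate/product mobility-shift separation.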

[13] = molecular target: human LYN Proto-Oncogene, Src family Tyrosine Kinase (LynA), LYN (gene 4067) (UniProt P07948); test: NVS_ENZ_hLynA: NovaScreen (NVS) Enzymatic Assay for human LYN Proto-Oncogene, Src family Tyrosine Kinase (LynA) (AID 2283173)
In short: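 Recombinant kinase with fluorescent substrate; product separated from substrate by electrophoretic mobility shift and read 1 h after dosing. Duplicate screen at 25 uM, then concentration-response up to 50 uM; activity scored as signal loss against DMSO.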

[14] = molecular target: human Caspase 4 (CASP4), CASP4 (gene 837) (UniProt P49662); test: NVS_ENZ_hCASP4: NovaScreen (NVS) Enzymatic Assay for human Caspase 4 (CASP4) (AID 2283143)
In short: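 Compounds were first tested in duplicate at 25 uM, and hits were titrated singly to a 50 uM maximum. Recombinant protease from E. coli was read by fluorescence 2 h post-dose, and activity loss was fitted against the DMSO baseline.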

CDK2 (gene 1017) = CDK2 (gene 1017) (UniProt P24941); test: NVS_ENZ_hCDK2: NovaScreen (NVS) Enzymatic Assay for human Cyclin-Cependent Kinase 2 (CDK2) (AID 2283144)
In short: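 Compounds screened in duplicate at 25 uM, then in singleton concentration-response to a maximum of 50 uM, against recombinant CDK2; kinase activity read 1 hr after dosing by fluorescence with mobility-shift separation of substrate and product.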

[15] = molecular target: Glycogen synthase kinase-3 beta (Homo sapiens) (UniProt P49841); test: NVS_ENZ_hGSK3b: NovaScreen (NVS) Enzymatic Assay for human Glycogen Synthase Kinase-3 beta (GSK3b) (AID 2283165)
Chain of Glycogen synthase kinase-3 beta (Homo sapiens) (P49841 whole entry, looked up): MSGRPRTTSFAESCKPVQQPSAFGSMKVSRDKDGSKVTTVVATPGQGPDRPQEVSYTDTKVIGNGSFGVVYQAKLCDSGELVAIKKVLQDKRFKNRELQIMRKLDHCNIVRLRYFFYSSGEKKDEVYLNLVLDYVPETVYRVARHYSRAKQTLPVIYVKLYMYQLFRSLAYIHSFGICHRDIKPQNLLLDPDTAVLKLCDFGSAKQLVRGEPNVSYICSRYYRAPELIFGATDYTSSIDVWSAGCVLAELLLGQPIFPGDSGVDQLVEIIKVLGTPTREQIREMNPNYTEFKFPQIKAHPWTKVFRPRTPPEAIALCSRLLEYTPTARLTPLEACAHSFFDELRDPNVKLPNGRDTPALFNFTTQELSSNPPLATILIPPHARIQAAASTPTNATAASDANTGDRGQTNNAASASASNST
In short: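 Recombinant enzyme with specific fluorescent substrate, 1 h, product separated by electrophoretic mobility shift. Primary duplicate screen at 25 uM; actives (e.g. 30% inhibition) followed in singleton concentration-response to 50 uM. Signal loss fitted versus DMSO.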

[16] = molecular target: human Janus Kinase 2 (Jak2), JAK2 (gene 3717) (UniProt O60674); test: NVS_ENZ_hJak2: NovaScreen (NVS) Enzymatic Assay for human Janus Kinase 2 (Jak2) (AID 2283169)
Chain of human Janus Kinase 2 (Jak2), JAK2 (gene 3717) (O60674 whole entry, looked up): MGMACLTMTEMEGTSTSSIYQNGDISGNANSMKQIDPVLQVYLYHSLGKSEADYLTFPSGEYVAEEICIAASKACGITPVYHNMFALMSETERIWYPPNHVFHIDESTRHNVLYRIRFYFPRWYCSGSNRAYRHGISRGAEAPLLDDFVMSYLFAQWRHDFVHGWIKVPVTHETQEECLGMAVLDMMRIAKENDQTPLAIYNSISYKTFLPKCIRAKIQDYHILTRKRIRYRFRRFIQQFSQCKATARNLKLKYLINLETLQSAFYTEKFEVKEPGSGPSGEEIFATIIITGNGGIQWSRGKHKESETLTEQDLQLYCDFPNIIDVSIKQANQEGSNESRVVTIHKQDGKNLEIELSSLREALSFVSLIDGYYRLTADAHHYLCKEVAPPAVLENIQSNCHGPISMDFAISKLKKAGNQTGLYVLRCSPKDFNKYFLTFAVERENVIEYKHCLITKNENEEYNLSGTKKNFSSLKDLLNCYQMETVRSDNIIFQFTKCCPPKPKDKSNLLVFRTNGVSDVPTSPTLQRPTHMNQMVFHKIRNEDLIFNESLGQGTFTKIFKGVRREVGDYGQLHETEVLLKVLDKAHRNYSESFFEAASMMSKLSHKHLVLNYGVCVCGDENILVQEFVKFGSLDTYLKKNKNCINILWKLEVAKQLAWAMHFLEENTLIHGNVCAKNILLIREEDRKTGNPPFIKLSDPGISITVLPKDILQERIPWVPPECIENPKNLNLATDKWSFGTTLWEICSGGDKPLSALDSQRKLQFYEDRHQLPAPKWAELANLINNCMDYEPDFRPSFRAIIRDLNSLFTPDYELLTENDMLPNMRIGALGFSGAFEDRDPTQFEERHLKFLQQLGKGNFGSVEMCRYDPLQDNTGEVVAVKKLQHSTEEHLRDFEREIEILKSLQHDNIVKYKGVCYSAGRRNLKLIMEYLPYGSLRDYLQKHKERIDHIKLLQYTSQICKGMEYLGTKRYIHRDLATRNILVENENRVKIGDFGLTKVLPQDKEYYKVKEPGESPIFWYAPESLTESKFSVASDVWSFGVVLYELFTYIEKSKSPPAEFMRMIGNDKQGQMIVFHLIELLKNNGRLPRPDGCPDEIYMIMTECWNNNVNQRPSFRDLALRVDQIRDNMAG
In short: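 Single-point duplicate screen at 25 uM, with hits run in concentration series to a 50 uM top dose. Substrate-product separation by mobility shift with fluorescence detection, 1 h post-dosing; DMSO baseline.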

[17] = molecular target: human c-Jun N-terminal Kinases (JNK2), MAPK9 (gene 5601) (UniProt P45984); test: NVS_ENZ_hJNK2: NovaScreen (NVS) Enzymatic Assay for human c-Jun N-terminal Kinases (JNK2) (AID 2283171)
In short: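 Chemicals first tested in duplicate at 25 uM, then in singleton concentration series up to 50 uM, against extracted JNK2 enzyme. Activity loss read by fluorescence with mobility-shift separation 1 h post-dose; DMSO baseline.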

[18] = molecular target: human FYN Proto-Oncogene, Src family Tyrosine Kinase (Fyn), FYN (gene 2534) (UniProt P06241); test: NVS_ENZ_hFyn: NovaScreen (NVS) Enzymatic Assay for human FYN Proto-Oncogene, Src family Tyrosine Kinase (Fyn) (AID 2283161)
In short: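 Cell-free kinase activity read by fluorescence after mobility-shift separation of substrate and product, 1 h post-dose. Initial single concentration 25 uM in duplicate, then concentration-response follow-up; DMSO baseline.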

[19] = molecular target: human Insulin Receptor (InsR), INSR (gene 3643) (UniProt P06213); test: NVS_ENZ_hInsR: NovaScreen (NVS) Enzymatic Assay for human Insulin Receptor (InsR) (AID 2283168)
In short: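 Cell-free enzyme assay read 1 h post-dose by fluorescence after substrate/product mobility-shift separation. Duplicate 25 uM primary screen, then singleton concentration-response up to 50 uM for compounds passing threshold; loss of signal vs DMSO.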

## O=C(c1ccccc1)C1CCCCC1
[1]
  outcome: inactive

## COC(=O)CSc1cc(N=c2sc(=O)n3n2CCCC3)c(F)cc1Cl
[2]
  outcome: inactive
[3]
  outcome: inactive
[4]
  outcome: inactive

## CCNc1nc(N)nc(Cl)n1
[5]
  outcome: inactive

## COC(=O)c1cccc(C)c1S(=O)(=O)NC(=O)Nc1nc(OCC(F)(F)F)nc(N(C)C)n1
[6]
  outcome: inactive
[7]
  outcome: inactive

## CCCCOC(=O)[C@@H](C)Oc1ccc(Oc2ccc(C(F)(F)F)cn2)cc1
[2]
  outcome: inactive

## COC(=O)c1ccccc1S(=O)(=O)NC(=O)Nc1nc(OC(F)F)cc(OC(F)F)n1
[8]
  outcome: inactive
[9]
  outcome: inactive

## COC(=O)c1ccc(CNS(C)(=O)=O)cc1S(=O)(=O)NC(=O)Nc1nc(OC)cc(OC)n1
[10]
  outcome: inactive

## CCCCCOC(=O)COc1cc(N2C(=O)C3=C(CCCC3)C2=O)c(F)cc1Cl
[7]
  outcome: inactive

## Oc1ccc(C(c2ccc(O)cc2)C(Cl)(Cl)Cl)cc1
[3]
  outcome: inactive
[8]
  outcome: inactive
[11]
  outcome: inactive

## N#CSCSc1nc2ccccc2s1
[12]
  AC50: 14.4 µM (active)
[3]
  outcome: inactive
[1]
  outcome: inactive
[10]
  AC50: 20 µM (active)
[13]
  outcome: inactive
[9]
  outcome: inactive

## CCC(O)=C1C(=O)CC(C(=O)O)CC1=O (stereo not drawn)
[14]
  outcome: inactive

## C=CCOC(Cn1ccnc1)c1ccc(Cl)cc1Cl (stereo not drawn)
[11]
  outcome: inactive

## S=C(S)NCCNC(=S)S.[Mn+2].[S-]C([S-])=NCCN=C([S-])[S-].[Zn+2]
[14]
  AC50: 0.179 µM (active)
  outcome: inactive
CDK2 (gene 1017)
  AC50: 0.879 µM (active)
[6]
  outcome: inactive
[12]
  AC50: 5.4 µM (active)
[5]
  AC50: 963 nM (active) and 315 nM (active) and 12.9 µM (active)
[1]
  AC50: 43.5 µM (active)
  outcome: inactive
[10]
  AC50: 10 µM (active) and 445 nM (active)
[15]
  AC50: 1.08 µM (active) and 3.32 µM (active) and 678 nM (active)
[16]
  AC50: 7.51 µM (active) and 40.2 µM (active)
  outcome: inactive
[17]
  outcome: inactive
[8]
  AC50: 6.76 µM (active) and 25 µM (active)
[9]
  AC50: 408 nM (active) and 399 nM (active)
[11]
  AC50: 16.2 µM (active)
  outcome: inactive

## O=C(O)C1(C(=O)Nc2ccc(Cl)cc2Cl)CC1
CDK2 (gene 1017)
  AC50: 7.29 µM (active)
[6]
  AC50: 7.55 µM (active)
[12]
  AC50: 12.7 µM (active)
[5]
  outcome: inactive
[15]
  outcome: inactive
[17]
  AC50: 25 µM (active)
[9]
  outcome: inactive

## CCOC(=O)[C@H](C)Oc1ccc(Oc2nc3ccc(Cl)cc3o2)cc1
[5]
  AC50: 3.18 µM (active)
[11]
  outcome: inactive

## O=C(c1ccc(O)cc1O)c1ccc(O)cc1O
CDK2 (gene 1017)
  AC50: 17 µM (active)
[5]
  AC50: 11.6 µM (active)
[1]
  AC50: 25 µM (active)
[18]
  AC50: 15.1 µM (active)
[10]
  outcome: inactive
[15]
  AC50: 25 µM (active)
[19]
  AC50: 19.3 µM (active)
[16]
  AC50: 21 µM (active)
[13]
  outcome: inactive
